Screening results from PubChem.
Compounds with a hit are over-represented: about 4.5% of the library has one in this group of screens.
TPT1 inhibitor – inhibitors of Candida albicans tRNA 2'-phosphotransferase TPT1; recombinant caTPT1, FP RNA substrate dephosphorylation; inhibition, % at 5 µM; hit rate 0.81% among 300,000;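 active = inhibition above the mean of all tested compounds plus 3 SD, set per screening campaign, cut at about 24% in these data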
dFosB activator – activators of mouse delta FosB homodimer; P13346; hit rate 0.99% among 340,000; activation, % at 25 µM; purified delta FosB, TAMRA-CDK5 oligo fluorescence polarization; percent of positive-control signal above neutral wells;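 active = mean activation above about 17%, with every replicate also reaching it, limit read from the data, passing the limit was not always enough; inconclusive = only one of the two conditions met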
Target sequence (P13346 whole entry, looked up): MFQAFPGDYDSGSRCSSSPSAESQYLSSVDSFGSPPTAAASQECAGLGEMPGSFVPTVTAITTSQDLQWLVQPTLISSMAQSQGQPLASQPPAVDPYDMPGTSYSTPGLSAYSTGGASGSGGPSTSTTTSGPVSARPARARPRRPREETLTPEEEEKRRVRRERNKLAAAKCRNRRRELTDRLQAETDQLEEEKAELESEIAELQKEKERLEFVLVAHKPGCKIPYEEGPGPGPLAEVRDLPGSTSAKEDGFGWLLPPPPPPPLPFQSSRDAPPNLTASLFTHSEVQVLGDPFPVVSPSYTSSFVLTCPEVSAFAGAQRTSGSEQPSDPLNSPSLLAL
GRIN3A LBD mod – NR3A (human) ligand-binding domain modulation; NR3A LBD differential scanning fluorimetry, Tm shift; 0% = protein alone, 100% = glycine-bound protein; Tm shift relative to glycine control, % at 25 µM; hit rate 2.5% among 340,000; AID 1259313;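 active = melting temperature shift of at least 10% of the positive control shift, at one fixed dose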
ZTA DNA inh – counter-screen for EBNA-1 inhibitors: inhibitors of Epstein-Barr virus ZTA; P03206; ZTA-DNA binding, fluorescence polarization; inhibition, % at 11 µM; hit rate 0.15% among 320,000; AID 2234; in the data active = inhibition above about 33%
EBNA-1 inh – blocks EBNA-1 binding to DNA | EBNA-1 DNA binding, fluorescence polarization | AID 1950 | inhibition, % at 14.8 µM | hit rate 0.34% among 300,000; in the data active = inhibition above about 28%
Rpn11 block – blocks the human proteasome subunit Rpn11 | inhibition, % at 20 µM | O00487 | human 26S proteasome, Ub4-pepOG fluorescence polarization; 20S core pre-blocked with epoxomicin | hit rate 0.59% among 360,000;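 active = inhibition at 20 µM, scaled to each plate's controls, above about 33%, limit read from the data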
Target sequence (O00487 whole entry, looked up): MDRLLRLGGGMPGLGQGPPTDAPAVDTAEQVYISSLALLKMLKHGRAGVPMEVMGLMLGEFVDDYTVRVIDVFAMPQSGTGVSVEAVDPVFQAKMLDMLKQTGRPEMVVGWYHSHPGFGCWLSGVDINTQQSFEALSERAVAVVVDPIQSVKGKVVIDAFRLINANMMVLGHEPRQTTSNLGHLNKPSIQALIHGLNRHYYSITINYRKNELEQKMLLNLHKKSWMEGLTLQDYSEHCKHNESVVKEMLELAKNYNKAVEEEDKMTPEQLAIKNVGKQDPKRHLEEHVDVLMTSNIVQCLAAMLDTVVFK
Of the large screens only hits and unclear results are named; the others gave an inactive call.

COc1ccc(N2C(=O)C3C(C2=O)C3(c2ccccc2)c2ccccc2)cc1 (stereo not given)	none
Cc1ccc(-c2nn(-c3ccccc3)cc2/C=N/NS(=O)(=O)c2ccccc2)cc1	GRIN3A LBD mod 24
Cn1c(N)c(C(=O)COC(=O)/C=C/c2ccc(Cl)c(Cl)c2)c(=O)n(C)c1=O	GRIN3A LBD mod 17 (no result: TPT1 inhibitor, ZTA DNA inh, EBNA-1 inh)
Oc1ccc(-c2csc(Nc3ccccn3)n2)cc1O	GRIN3A LBD mod 33.4
O=C(O)C1C2C=CC(C2)C1C(=O)OC1CC2CCC1C2 (stereo not given)	GRIN3A LBD mod 14
CCOc1ccccc1N(C(=O)c1snc(C(N)=O)c1N)C(C(=O)NCc1ccccc1)c1ccc(O)cc1 (stereo not given)	none (no result: TPT1 inhibitor, ZTA DNA inh, EBNA-1 inh)
Cc1cc2ncn(-c3ncccc3[N+](=O)[O-])c2cc1C	none
Cc1cc(Nc2ccccc2)n(C(=O)c2ccccc2)n1	GRIN3A LBD mod 18
Cc1cc(=O)[nH]c2c(N=Nc3ccc(O)cc3)c(N)nn12	none (no result: TPT1 inhibitor, ZTA DNA inh, EBNA-1 inh)
COc1ccc(/C=N/NS(=O)(=O)c2ccccc2)cc1OC(=O)c1ccc(C)cc1	GRIN3A LBD mod 19
CC(=O)Nc1nc2cc3c(cc2s1)OCCO3	none
CC(=O)c1sc2nc(-c3ccc(C)cc3)c3c(c2c1N)CCCC3	GRIN3A LBD mod 10.0
O=C(Nc1ccc(F)cc1)Oc1ccc[nH]c1=O	GRIN3A LBD mod 12
COc1cccc(NC(=O)c2ccc(OC(F)(F)F)cc2)c1	none
COc1cc(NC(=O)Nc2ccc3c(c2)OCO3)cc(OC)c1OC	GRIN3A LBD mod 26
CCC(=O)Nc1nc(C)c(-c2csc(Nc3ccccn3)n2)s1	GRIN3A LBD mod 25.0
O=C(Nc1ccc([N+](=O)[O-])cc1)Nc1ccc2[nH]c(=O)[nH]c2c1	dFosB activator inconclusive, GRIN3A LBD mod 24
CCc1ccccc1NC(=O)CN1CCN(C(=O)CN2C(=O)NC3(CCCCC3C)C2=O)CC1 (stereo not given)	GRIN3A LBD mod 21 (no result: TPT1 inhibitor, ZTA DNA inh, EBNA-1 inh)
CCOc1ccc(OCCSc2nc3ccccc3o2)cc1	GRIN3A LBD mod 21
C=CC[C@H](CC(=O)N(CCO)Cc1ccccc1)C(=O)NCCOC(=O)[C@H](CC=C)CC(=O)OC(C)(C)C	none (no result: TPT1 inhibitor, ZTA DNA inh, EBNA-1 inh)
CC(C)(C)c1nc(-c2ccccc2)nc2c1OCCC2	none
COc1cc(Cl)ccc1OCc1cc(C(=O)N2C[C@@H]3CCC[C@H]2C3)no1	none
CCOc1cc(/C=N/NC(=O)Cn2nc([N+](=O)[O-])cc2C)cc(Br)c1OCc1ccccc1C	GRIN3A LBD mod 13
CC(C)(C)C1CCC(=NNc2ccc(S(N)(=O)=O)cc2[N+](=O)[O-])CC1 (stereo not given)	GRIN3A LBD mod 16.5
COc1ccc(NC(=O)Nc2nnc(-c3ccncc3)s2)cc1	GRIN3A LBD mod 11
O=C(NCCc1ccc(Cl)cc1)Nc1cccc(Cl)c1	GRIN3A LBD mod 20
COc1cccc(C2=NOC(C(=O)Nc3cccnc3Cl)C2)c1 (stereo not given)	none
Cc1ccc(Nc2c(-c3ccccn3)nc3cc(C)ccn23)cc1	dFosB activator 20.5
Cc1c(NC(=O)C(C)Sc2ncnc3ccccc23)c(=O)n(-c2ccccc2)n1C (stereo not given)	none
Cc1nc(Nc2ccc(Cl)cc2Cl)sc1C(=O)Nc1ccccc1	GRIN3A LBD mod 43
COc1ccc(/C=C2\SC(=O)NC2=S)cc1OC	none
CN(C(=O)c1cccc(NC(=O)Cc2ccc(NC(=O)C3CCN(S(=O)(=O)c4cccc([N+](=O)[O-])c4)CC3)cc2)c1)C1CCCCC1	none (no result: TPT1 inhibitor, ZTA DNA inh, EBNA-1 inh)
Cc1cccc(NC(=S)N/N=C/c2ccc3c(c2)OCO3)c1	none
COc1ccc(Cl)cc1NC(=O)c1cc(-c2ccccc2O)n[nH]1	GRIN3A LBD mod 23.9
O=C(c1cc(S(=O)(=O)N2CCCCC2)ccc1Cl)N1CCOCC1	none
CC(=O)c1cccc(NC(=O)C(=O)Nc2cccc3ccccc23)c1	GRIN3A LBD mod 62
Cc1ccc(F)cc1NC(=O)c1ccc(NS(=O)(=O)c2ccc(Br)s2)cc1	GRIN3A LBD mod 16
COc1ccc(OC)c2c(=O)cc(C(=O)O)[nH]c12	none (no result: dFosB activator)
COc1ccc(C2SCCN2C(=S)Nc2cccc(Cl)c2)cc1 (stereo not given)	GRIN3A LBD mod 16
CC(=O)c1cccc(NC(=O)c2cccc(N3C(=O)c4ccccc4C3=O)c2)c1	dFosB activator 31.1
O=C(c1ccco1)N1CCN(Cc2nnnn2CCc2ccccc2)CC1	GRIN3A LBD mod 13
Cc1cc(C)nc(NS(=O)(=O)c2ccc(NC(=O)Nc3ccccc3)cc2)n1	GRIN3A LBD mod 19
CC(=O)Nc1cccc2c1C(=O)N(c1ccccc1OC(C)=O)C2=O	none
O=C(O)COc1ccc(/C=N/NC(=O)c2cccc3ccccc23)cc1	none
O=C(CN1C(=O)S/C(=C\c2ccc(F)cc2)C1=O)Nc1cccc(S(=O)(=O)NCc2ccco2)c1	GRIN3A LBD mod 11
O=C(CCl)Nc1cc(-c2ccccc2)nn1-c1ccccc1	none
CCCCCCCCCC(=O)O	none (no result: TPT1 inhibitor, ZTA DNA inh, EBNA-1 inh)
O=C(Nc1ccccc1Cl)N1CCN(c2ccc3nnc(-c4ccccc4)n3n2)CC1	none
COc1ccc2nc(NC(=O)CSc3nnc(N)s3)sc2c1	EBNA-1 inh 37.2
C/C(=N\Nc1nc2ccccc2s1)c1ccc(Br)s1	GRIN3A LBD mod 23
O=C(NC(=S)N1CCOCC1)c1ccc([N+](=O)[O-])cc1	none
Cn1c(=N)n(CC(=O)c2ccc(Br)s2)c2ccccc21	none
COc1ccc(/C=C2\SC(=O)N(CC(=O)NNC(=O)c3ccccc3O)C2=O)cc1OC	none
c1ccc(-c2cc(-c3ccccc3)on2)cc1	GRIN3A LBD mod 30
Cc1cc(N)ccc1-n1c(C)ccc1C	ZTA DNA inh 55.4, EBNA-1 inh 28.6
O=C(Oc1cccc(F)c1)c1ccc2c(=O)n3c(nc2c1)CCC3	none
CCOCCCNC(=O)C1(O)c2cc(Br)ccc2NC(=O)N1c1ccc(CC)cc1 (stereo not given)	GRIN3A LBD mod 18
COc1ccc(C2=NN(c3ccccc3)C(=O)/C2=C\c2ccc(O)c(OC)c2)cc1	none
Cc1ccnc(Nc2nc(-c3ccc(O)cc3)cs2)c1	GRIN3A LBD mod 17.9
COc1cc(/C=C2/C(=O)N(c3ccc(Br)cc3)N=C2C)cc([N+](=O)[O-])c1O	none (no result: dFosB activator, GRIN3A LBD mod, Rpn11 block)
Cc1ccc(NCCC#N)cc1C	none
O=C(N1CCCCC1)C1(S(=O)(=O)c2ccccc2)CC=CC1	none
COc1ccc(/C=N/Nc2ccccc2C(=O)O)cc1Cn1cc([N+](=O)[O-])cn1	none
CC(NC(=O)c1ccncc1)c1ccc(Br)cc1 (stereo not given)	none
O=S(=O)(NCCCSc1ccccc1)c1ccccc1F	none
